{"source": "PubChem BioAssay (NCATS)", "note": "Several values for one entry are separate records, joined by “and”; a condition that tells them apart may be missing. Equal entries are not always repeated. Results filed as inconclusive are left out. Activity calls are given as the source filed them. Calls come from the whole dose curve; as a rule, active = well fitted activation curve with a large enough effect; inconclusive = small, poorly fitted or top-dose-only effect; inactive = no such curve, though single readings can be large or run the other way. Potency is the fitted concentration of half-maximal effect."}
{"biological_target": "Cellular tumor antigen p53 (Homo sapiens) (UniProt P04637)", "sequence (P04637 whole entry, looked up)": "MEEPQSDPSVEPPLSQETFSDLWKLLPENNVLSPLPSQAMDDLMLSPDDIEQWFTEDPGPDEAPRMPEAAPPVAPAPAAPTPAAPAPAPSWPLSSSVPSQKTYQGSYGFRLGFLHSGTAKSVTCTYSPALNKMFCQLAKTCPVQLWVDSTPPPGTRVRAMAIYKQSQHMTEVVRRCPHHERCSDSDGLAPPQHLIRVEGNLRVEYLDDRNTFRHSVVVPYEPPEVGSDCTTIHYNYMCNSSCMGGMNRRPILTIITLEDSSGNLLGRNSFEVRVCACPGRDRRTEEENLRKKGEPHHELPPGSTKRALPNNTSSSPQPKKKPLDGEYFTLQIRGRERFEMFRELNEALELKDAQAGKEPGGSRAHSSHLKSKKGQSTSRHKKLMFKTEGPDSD", "assay": "Primary qHTS for small molecule compounds that upregulate eGFP-tagged delta133p53alpha (in N-terminal) cells. (AID 2060322); note: nearly all actives have a fitted effect of over 75% in size;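 for activation: cells pre-induced with doxycycline then dosed without doxycycline; series mostly up to about 56 µM; 0% = DMSO vehicle and 100% = reference activator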", "details": "NCI-H358 eGFP-delta133p53alpha fluorescence, 24 h; activation: stronger effect = higher value", "excerpt": "Assay Development and Screening Technology\nNational Center for Advancing Translational Sciences (NCATS),\nNational Institute of Health (NIH), Rockville, Maryland\nCellular senescence (CS) is one of the hallmarks of aging and age-related diseases. Senescent cells are characterized by an irreversible growth arrest, an increase in senescence-associated beta-galactosidase (SA-beta-gal) activity and p16INK4a expression, an activation of the DNA damage response pathways, and the emergence of a senescence-associated secretory phenotype (SASP).\nDelta133p53alpha, a human/primate-specific p53 protein isoform, delays or inhibits the induction of CS and SASP in various types of human cells, including progeria-derived fibroblasts, primary normal astrocytes, and CD8+ T lymphocytes. Induction of delta133p53alpha with small molecule compounds may provide therapeutic opportunities for inhibition of senescence/SASP-associated pathologies in progeria syndromes, astrocyte-mediated neuroprotection in neurodegenerative diseases, and possibly prevention and treatment of a wider range of senescence- and aging-associated diseases.\nHere we report the development and validation of a cell-based quantitative high throughput screening (qHTS) assay in 1,536-well format. This qHTS assay uses the NCI-H358 cell line with doxycycline-inducible expression of enhanced green fluorescent protein (eGFP)-tagged delta133p53alpha, which allows efficient and highly quantitative measurement of the protein levels.\nPROTOCOL TABLE (as described by Inglese J, Shamu CE and Guy RK. 2007)\nSEQUENCE No. (e.g., 1, 2, 3, etc.); […] (e.g., Cells, Incubation, Reagent, etc.); VALUE; DESCRIPTION.\n1; Cells; 4uL; 800 doxycycline treated cells / well in doxycycline-free media, 1536-well black, clear-bottom low base Aurora microplates.\n2; Compounds; 23 nL; Kalypsis pin tool (Wako) equipped with 1536-well pin heads, 5-azacytidine positive control.\n3; Incubation; 24 hr; 37C, 5% CO2; 95% relative humidity.\n4; Aspiration; 1x; BioTek EL406 washer dispenser (Agilent).\n5; Fixing; 3.5% paraformaldehyde, BioTek EL406 washer dispenser (Agilent).\n6; Washing; 1x PBS; BioTek EL406 washer dispenser (Agilent).\n7; Nuclei staining; 1:1000 dilution of Hoechst 33342 (Thermofisher), BioTek EL406 washer dispenser (Agilent).\n8; Incubation; 20 min; in the dark at room temperature.\n9; Washing; 2x, 1x PBS (ThermoFisher), BioTek EL406 washer dispenser (Agilent).\n10; Reagent; 10 uL; 1x PBS per well, sealed with clear adhesive tape.\nNOTES (numbers refer to sequence numbers above).\n1. NCI-H358 cells expressing eGFP-tagged delta133p53alpha were grown in T75 culture flasks and treated with doxycycline for 24h, at 10 ng/ml for eGFP-D133p53a cells (N-terminal cell) and 100 ng/ml for D133p53a-eGFP cells (C-terminal cells). Cells were trypsinized, counted using a Counted 3 Automated Cell Counter (Thermo Fisher), and diluted to a concentration of 200,000 cells/ml. A Multidrop Combi Reagent Dispenser (ThermoFisher) was used to dispense 800 cells/well in […] of doxycycline-free media, into 1536-well black/clear bottom low base plates (AuroraMicroplates).\n2. After plating cells, 23 nl of compound library, DMSO vehicle control or positive control (5-azacytidine) were transferred by Pin Tool (Wako). The plate map layout was the same for each plate: (column 1) non-doxycycline treated cells + DMSO vehicle control; (column 2) doxycycline treated cells + DMSO vehicle control baseline; (column 3) doxycycline treated cells + positive control 57.5 uM final concentration 5-azacytidine; (column 4) doxycycline treated cells + serial dilution of 5-azacytidine, 16-point 1:2 titration spanning 1.8 nM to […] final concentration; (columns 5-48) doxycycline treated cells + titration of library compounds.\n3. Cells were incubated at 37 °C, 5 % CO2, 95% RH with breathable metal lid for 24h.\n4-10. […] After two washes, 10 ul of 1X PBS (Thermo Fisher) was dispensed to each well. Clear adhesive plate seals (VWR) were applied and plates stored at 4 °C.\n11. […]"}
{"molecule": "O=S(=O)(O)CCS", "activation": "32.2% (inactive) and 4.28% (inactive)"}
{"molecule": "C[C@@]12C[C@]3(O)O[C@H](O1)[C@]1(COC(=O)c4ccccc4)[C@H]3C[C@@]12O[C@@H]1O[C@H](COC(=O)c2ccccc2)[C@@H](O)[C@H](O)[C@H]1O", "activation": "-5.34% (inactive)"}
{"molecule": "CCN(CC)CCn1c(=O)c(Cc2ccc(OC)cc2)nc2ccccc21", "activation": "3.86% (inactive) and 2.44% (inactive)"}
{"molecule": "O=C(O)C1CN(CCCP(=O)(O)O)CCN1", "note": "(stereo not given)", "activation": "-32.5% (inactive)"}
{"molecule": "CC(C)(C)C1CCC(CC2=C(O)c3ccccc3C(=O)C2=O)CC1", "note": "(stereo not given)", "activation": "-11.9% (inactive)"}
{"molecule": "O=C(O)CCc1cccc(O[C@@H]2O[C@H](CO)[C@@H](O)[C@H](O)[C@H]2O)c1O", "activation": "-6.87% (inactive)"}
{"molecule": "C/C=C1\\[C@H](O[C@@H]2O[C@H](CO)[C@@H](O)[C@H](O)[C@H]2O)OC=C(C(=O)OC)[C@H]1CC(=O)O", "activation": "3.82% (inactive)"}
{"molecule": "CC1CC[C@]2(C(=O)O)CC[C@]3(C(=O)O)C(=CCC4[C@@]5(C)CC[C@H](O[C@@H]6O[C@H](CO)[C@@H](O)[C@H](O)[C@H]6O)C(C)(C)C5CC[C@]43C)C2C1C", "note": "(stereo not given in full)", "activation": "0.893% (inactive)"}
{"molecule": "Cc1ccc(O)c(N=Nc2ccccc2)n1", "activation": "34% (inactive)"}
{"molecule": "NC(=O)NCCCC(NC(=O)Cc1ccccc1)C(=O)O", "note": "(stereo not given)", "activation": "-1.79% (inactive)"}
{"molecule": "COc1cc(Cc2cnc(N)nc2N)c(C(C)C)cc1OC", "activation": "-15.2% (inactive)"}
{"molecule": "Cc1c(CN2CCN(S(C)(=O)=O)CC2)sc2c(N3CCOCC3)nc(-c3cnc(N)nc3)nc12", "activation": "-10.7% (inactive)"}
{"molecule": "CS(=O)(=O)N1CCC(NC(=O)c2[nH]ncc2NC(=O)c2c(Cl)cccc2Cl)CC1", "Potency": "3.01 µM (active)"}
{"molecule": "COC1CCCC/C(C)=C/C2C=C(C)C(C)C3C(CC(C)C)NC(=O)C23C(=O)C1", "note": "(stereo not given)", "activation": "-5.34% (inactive)"}
{"molecule": "CCc1cccc2c3c([nH]c12)C(CC)(CC(=O)O)OCC3", "note": "(stereo not given)", "activation": "-0.565% (inactive) and -1.6% (inactive)"}
{"molecule": "CCCCCCCCCCCCCCCC(=O)O[C@H]1[C@@H](O)[C@@H](O)[C@@H]([C@H](NC(=O)[C@@H]2C[C@@H](CCC)CN2C)[C@H](C)Cl)O[C@@H]1SC", "activation": "17.9% (inactive)"}
{"molecule": "FC(F)(F)c1cc(C(F)(F)F)c2ccc3nc(-c4nnco4)cn3c2n1", "activation": "5.73% (inactive)"}
{"molecule": "C1CCC(C(CC2CCCCN2)C2CCCCC2)CC1", "note": "(stereo not given)", "activation": "21.8% (inactive)"}
{"molecule": "CCCCOc1cc(CC2CNC(=O)N2)ccc1OC", "note": "(stereo not given)", "activation": "-11.2% (inactive)"}
{"molecule": "COc1c(C)c2c(c(O)c1C/C=C(\\C)CC/C=C(\\C)CCC(=O)O)C(=O)OC2", "activation": "6.11% (inactive)"}
{"molecule": "C=C1CCC2C(C)(C(=O)OC)CCCC2(C)C1CCC(C)CC(=O)O", "note": "(stereo not given)", "activation": "-13% (inactive)"}
{"molecule": "NCCCCCC(=O)O", "activation": "2.82% (inactive) and -3.41% (inactive)"}
{"molecule": "COc1ccc(C(=O)O[C@H]2CC(C)=CC[C@@]3(C)[C@@H](OC(C)=O)C[C@@](O)(C(C)C)[C@H]23)cc1", "activation": "1.79% (inactive)"}
{"molecule": "C/C(=C\\CCC(C)CCO)C(=O)OC[C@H]1O[C@@H](O[C@@H]2OC=C(C(=O)O)[C@H]3CC[C@](C)(O)[C@@H]23)C(O)[C@@H](O)C1O", "note": "(stereo not given in full)", "activation": "-20.5% (inactive)"}
{"molecule": "CN1CCN(C2=Nc3cc(F)ccc3Cc3ccccc32)CC1", "activation": "-11.9% (inactive)"}
{"molecule": "N#CC1C(=O)Nc2scc(-c3ccc(-c4ccccc4O)cc3)c2C1=O", "note": "(stereo not given)", "activation": "17% (inactive)"}
{"molecule": "COCCOc1ccc2c(c1)ncn2-c1ccc2cccc(N3CCC(N)CC3)c2n1", "Potency": "16.9 µM (active)"}
{"molecule": "CCOc1cc2ncc(C#N)c(Nc3ccc(F)c(Cl)c3)c2cc1NC(=O)/C=C/CN(C)C", "Potency": "13.5 µM (active)"}
{"molecule": "CN(C)CC1CCOC1(c1ccccc1)c1ccccc1", "note": "(stereo not given)", "activation": "-7% (inactive)"}
{"molecule": "Cc1cc(O)c2c(c1)C(=O)c1cccc(O)c1C2=O", "activation": "32.6% (inactive)"}
{"molecule": "COc1ccc([C@H]2OC[C@H]3[C@@H]2CO[C@@H]3c2ccc(O[C@@H]3O[C@H](CO)C(O)[C@H](O)[C@H]3O)c(OC)c2)cc1OC", "note": "(stereo not given in full)", "activation": "-1.79% (inactive)"}
{"molecule": "CCOc1ccc(-n2c([C@@H](C)N(Cc3cccnc3)C(=O)Cc3ccc(OC(F)(F)F)cc3)nc3ncccc3c2=O)cc1", "Potency": "19 µM (active)"}
{"molecule": "O=NN(CCCl)C(=O)NCCCl", "activation": "-1.09% (inactive) and 45.2% (inactive)"}
{"molecule": "CC(O)(C(=O)O)C1CCC2(C)C1CCC1(C)C2CCC2C3(C)CCC(O)C(C)(COC4OC(CO)C(O)C(O)C4O)C3CCC21C", "note": "(stereo not given)", "activation": "1.53% (inactive)"}
{"molecule": "CCCCCCn1c(=O)c2c(ncn2C)n(C)c1=O", "activation": "-5.08% (inactive)"}
{"molecule": "CC(=O)OC[C@H]1O[C@@H](n2ncc(=O)[nH]c2=O)[C@H](OC(C)=O)[C@@H]1OC(C)=O", "activation": "-7.53% (inactive)"}
{"molecule": "CCCCC(CC)COC(=O)c1ccccc1O", "note": "(stereo not given)", "activation": "-22.6% (inactive)"}
{"molecule": "Cc1c(O)cc2c(c1O)COC1(O)CCCOC21", "note": "(stereo not given)", "activation": "-17.6% (inactive)"}
{"molecule": "CC1(C)CC[C@]2(C(=O)O[C@@H]3O[C@H](CO)[C@@H](O)[C@H](O)[C@H]3O)CC[C@]3(C)C(=CCC4[C@@]5(C)C[C@@H](O)[C@H](O)[C@@](C)(CO)C5CC[C@]43C)C2C1", "note": "(stereo not given in full)", "activation": "8.4% (inactive)"}
{"molecule": "CCCc1cc(C)[nH]c(=O)c1CNC(=O)c1cc(-c2ccnc(N3CCN(C)CC3)c2)cc2c1cnn2C(C)C", "activation": "-12.3% (inactive)"}
